Screens deposited in PubChem BioAssay by National Center for Advancing Translational Sciences (NCATS).
The list is not random: actives were taken first. Their share in the collection is about 8.7%.
Vaccinia mCherry – inhibitors of vaccinia virus infection (mCherry reporter signal); Potency, µM (highest dose often 36.5 µM), for inactives: top-dose activity change, negative = inhibition, hits mostly inhibitors; AID 720579; Vaccinia virus mCherry reporter infection, fluorescence; 310,000 tested, 0.63% active; calls by dose curve; tested in A549 cells; note: nearly all actives have a fitted effect of over 35% in size
VACV Venus inh – inhibitors of vaccinia virus (Venus reporter) | Vaccinia virus Venus reporter expression, fluorescence | Potency, µM (highest dose often 36.5 µM), inactives show top-dose activity change, negative = inhibition, most hits filed as inhibitors | 330,000 tested, 0.46% active | AID 720580; calls by dose curve; tested in A549 cells; note: nearly all actives have a fitted effect of over 30% in size
Pf growth 48h – inhibits P. falciparum growth in the first generation, 48 h; P. falciparum luciferase growth in erythrocytes, 48 h; Potency, µM (series often up to 28.7 µM), for inactives: top-dose activity change, negative = inhibition, actives largely listed as inhibitors; 310,000 tested, 5.9% active
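Compounds are pin-transferred into medium, infected erythrocytes (2% hematocrit, 0.1% parasitemia final) are added, and plates sit one parasite generation at 37 C in 5% CO2. Detection reagent is then added and luminescence measured.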
AMA1-RON2 inh – AMA1-RON2 (P. falciparum) interaction inhibition; AlphaScreen AMA1-biotinylated RON2 peptide binding; Potency, µM (top dose mostly 58.2 µM), without a hit: top-dose activity change, negative = inhibition, actives largely listed as inhibitors; 360,000 tested, 0.2% active;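 note: 0% = vehicle wells and -100% = peptide control; nearly all actives have a fitted effect of over 45% in size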
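AMA1 (3D7) with his tag at 25 nM final met compounds first, then biotinylated RON2 peptide at 25 nM; detection used donor plus acceptor beads, 10 µg/mL apiece, read by AlphaScreen after 30 min at room temperature.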
Pf growth 96h – P. falciparum growth inhibition at 96 hours; 320,000 tested, 6.9% active; Potency, µM (series often up to 28.7 µM), for the others: top-dose activity change, negative = inhibition, hits mostly inhibitors; P. falciparum luciferase reporter growth, 96 h
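Readout is luminescence from an integrated firefly luciferase in P. falciparum. Red cells, 2% hematocrit and 0.05% parasitemia final, were cultured with compound through two parasite generations (96 hours) at 37 C, 5% CO2.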
An asterisk follows results filed as active; [ ] = dose if it differs, or a comment. Unless noted, calls come from the whole dose curve; as a rule, active = well fitted curve in the direction sought with a large enough effect; inconclusive = small, poorly fitted or top-dose-only effect, or another doubt; inactive = no such curve, though single readings can be large; an effect the other way counts as inactive or inconclusive. Unless noted, % is set by controls: 0 for no effect and ±100 for the full control effect; potency is the fitted concentration of half-maximal effect.

Screening CC(=O)c1cc(-c2ccccc2)n(CCC(=O)NC2CCCC2)c1C returned Vaccinia mCherry inactive, VACV Venus inh -5%, Pf growth 48h -6%, AMA1-RON2 inh -2% and Pf growth 96h inconclusive.
`CC1c2cccc(O)c2C(O)=C2C(=O)[C@]3(O)C(O)=C(C(N)=O)C(=O)C(N(C)C)C3C(O)C21` (stereo not given in full) gave Vaccinia mCherry -10% and VACV Venus inh -9%.
Screening COC(=O)C12OCC34C(CC5C(C)=C(O)C(=O)CC5(C)C3C(O)C1O)OC(=O)C(OC(=O)C=C(C)C)C24 (stereo not given) returned Vaccinia mCherry 32µM*, VACV Venus inh inconclusive and AMA1-RON2 inh -7%.
For Cc1ccccc1Cn1c(=O)n(-c2ccccc2)c(=O)c2ccc(C(=O)NCc3ccco3)cc21 the results were Pf growth 48h -6% and Pf growth 96h 8.3µM*.
`O=C(c1ccc(Br)o1)N1CCN(Cc2ccccc2Cl)CC1` gave Pf growth 48h 12µM*, AMA1-RON2 inh -10% and Pf growth 96h inconclusive.
COc1cc(NC(=O)CCc2c(C)n(C)c3cc(-c4ccccc4C)nn3c2=O)cc(OC)c1OC was read as Vaccinia mCherry -12% and VACV Venus inh 1%.
Screening N#CSCC(=O)c1cccc2ccccc12 returned Vaccinia mCherry -15%, VACV Venus inh -7%, Pf growth 48h -1%, AMA1-RON2 inh -2% and Pf growth 96h 60%.
For Cc1cc(C)c(NC(=O)Cn2c(=O)n(Cc3ccco3)c(=O)c3ccccc32)c(C)c1 the results were VACV Venus inh -18%, Pf growth 48h 13µM*, AMA1-RON2 inh 0% and Pf growth 96h 6%.
Screening CCCCC(c1nnnn1CS(=O)(=O)c1ccc(C)cc1)N1CCN(C)CC1 (stereo not given) returned Vaccinia mCherry -6%, VACV Venus inh -6%, Pf growth 48h inconclusive, AMA1-RON2 inh 18% and Pf growth 96h -4%.
Screening Cc1ccccc1NC(=O)C1Cc2ccccc2CN1C(=O)c1ccco1 (stereo not given) returned Vaccinia mCherry -1%, VACV Venus inh -7%, Pf growth 48h -22%, AMA1-RON2 inh 4% and Pf growth 96h -27%.
`CCOC(=O)c1c(NC(=O)CS(=O)(=O)c2ccc(C)cc2)sc2c1CCCCC2` gave Vaccinia mCherry -11% and VACV Venus inh -6%.
Screening COc1cccc(CNC(=O)c2cc(S(=O)(=O)N3CCCCC3)cn2C)c1 returned Vaccinia mCherry -15% and VACV Venus inh -2%.
OCCC1CN(Cc2cccnc2)CCN1CCc1ccccc1 (stereo not given) was read as Vaccinia mCherry -9%, VACV Venus inh -18%, Pf growth 48h -11%, AMA1-RON2 inh 6% and Pf growth 96h 9.3µM*.
For CC(=O)Nc1ccc(Sc2ncnc3scc(-c4ccccc4)c23)cc1 the results were Vaccinia mCherry -1%, VACV Venus inh -23%, Pf growth 48h -12%, AMA1-RON2 inh -7% and Pf growth 96h inconclusive.
CC(=O)[C@@H]1[C@@H](C(=O)c2ccc(F)cc2)[C@]2(C(=O)Nc3ccccc32)[C@H]2C=Cc3cc(F)ccc3N12 was read as Vaccinia mCherry -8%, VACV Venus inh -4%, Pf growth 48h inconclusive, AMA1-RON2 inh -16% and Pf growth 96h inconclusive.
Screening CC(C)Oc1ccc(C(=O)NC2CCCCC2)cc1 returned VACV Venus inh -18%, Pf growth 48h 127% and AMA1-RON2 inh 29%.
`COc1ccc(-c2cc(C(=O)Nc3c(C(=O)c4ccc(C)cc4)oc4ccccc34)no2)cc1` gave Vaccinia mCherry -15% and VACV Venus inh -2%.
CCn1c(SC)nc2c(c1=O)SC(C)C2 (stereo not given) was read as Vaccinia mCherry -16%, VACV Venus inh -8%, Pf growth 48h inconclusive, AMA1-RON2 inh 14% and Pf growth 96h 2.3µM*.
C=C1C=C(C)n2ncc(C(=O)Nc3ccc(NC(C)=O)c(Cl)c3)c2N1 was read as Vaccinia mCherry -16% and VACV Venus inh -11%.
Screening COC(=O)C1=C(c2ccccc2OCc2ccccc2)C[C@@H]2CC[C@H]1N2C(=O)NCc1cccc(F)c1 returned Vaccinia mCherry -6%, VACV Venus inh inconclusive, Pf growth 48h 9.3µM*, AMA1-RON2 inh -3% and Pf growth 96h inconclusive.
Screening Cc1ccc(CCNC(=O)C23CN(Cc4ccccc4)CC2C(c2cccc([N+](=O)[O-])c2)=NO3)cc1 (stereo not given) returned Vaccinia mCherry -21%, VACV Venus inh -21%, Pf growth 48h 2.9µM*, AMA1-RON2 inh -18% and Pf growth 96h inconclusive.
